# According to paper PMC7862700, “An all-to-all approach to the identification of sequence-specific readers for epigenetic DNA modifications on cytosine”:
# Assays:
# Assay in all cases: DAPPL (digital affinity profiling via proximity ligation, sequencing); 10 mM Tris-HCl pH 7.5, 50 mM NaCl, 1 mM DTT, 4% glycerol, room temperature, 30 min; GST-TFs on glutathione beads, 16-mer random dsDNA library, 0.1% formaldehyde crosslink after washing; high values mean tight binding
# FLI1 = target: T1, FLI1 (Homo sapiens, UniProt Q01543 1-452); conditions: protein: recombinant; tags: N-terminal GST; dsDNA, one strand shown
# T1 sequence: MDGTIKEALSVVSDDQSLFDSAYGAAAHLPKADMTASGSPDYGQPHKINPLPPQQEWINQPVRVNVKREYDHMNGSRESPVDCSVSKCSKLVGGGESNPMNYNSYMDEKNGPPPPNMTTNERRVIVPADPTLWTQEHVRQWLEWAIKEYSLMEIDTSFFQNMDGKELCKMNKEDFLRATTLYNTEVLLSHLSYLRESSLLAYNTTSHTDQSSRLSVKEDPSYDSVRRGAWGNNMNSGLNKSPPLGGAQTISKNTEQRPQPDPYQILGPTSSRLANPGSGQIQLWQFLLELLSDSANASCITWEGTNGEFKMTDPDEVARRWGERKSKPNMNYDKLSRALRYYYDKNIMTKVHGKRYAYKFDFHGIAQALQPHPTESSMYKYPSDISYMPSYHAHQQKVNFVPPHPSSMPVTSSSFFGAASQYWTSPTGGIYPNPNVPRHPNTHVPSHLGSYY
# Summary of the method: (§1)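 Each value of binding signal is a hexamer's read frequency for a factor divided by the same hexamer's frequency in the tag-only sample. Barcoded, bead-captured GST fusions of human transcription factors made in yeast were pooled with that sample and incubated with 200 nmole of a random double-stranded 16-mer DNA library in Tris/NaCl/DTT/glycerol buffer at room temperature for 30 min. Washing, 0.1% formaldehyde crosslinking, proximity ligation, PCR and Illumina NextSeq500 sequencing followed.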
# ELK1 = target: T2, ELK1 (Homo sapiens, UniProt P19419 1-428); conditions: protein: recombinant; tags: N-terminal GST; dsDNA, one strand shown
# T2 sequence: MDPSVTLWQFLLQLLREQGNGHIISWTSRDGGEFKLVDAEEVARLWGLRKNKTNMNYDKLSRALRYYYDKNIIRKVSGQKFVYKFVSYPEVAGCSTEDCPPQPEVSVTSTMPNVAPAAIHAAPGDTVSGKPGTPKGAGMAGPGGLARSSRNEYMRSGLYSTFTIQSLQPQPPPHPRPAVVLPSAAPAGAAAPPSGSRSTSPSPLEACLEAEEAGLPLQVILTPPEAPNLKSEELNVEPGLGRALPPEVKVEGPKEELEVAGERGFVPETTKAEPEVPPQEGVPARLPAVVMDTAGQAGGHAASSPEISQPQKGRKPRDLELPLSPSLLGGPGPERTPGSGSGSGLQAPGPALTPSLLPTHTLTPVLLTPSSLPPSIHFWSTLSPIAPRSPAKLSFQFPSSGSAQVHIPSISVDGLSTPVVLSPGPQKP
# Summary of the method: as §1
# GABPA = target: T3, GABPA (Homo sapiens, UniProt Q06546 1-454); conditions: protein: recombinant; tags: N-terminal GST; dsDNA, one strand shown
# T3 sequence: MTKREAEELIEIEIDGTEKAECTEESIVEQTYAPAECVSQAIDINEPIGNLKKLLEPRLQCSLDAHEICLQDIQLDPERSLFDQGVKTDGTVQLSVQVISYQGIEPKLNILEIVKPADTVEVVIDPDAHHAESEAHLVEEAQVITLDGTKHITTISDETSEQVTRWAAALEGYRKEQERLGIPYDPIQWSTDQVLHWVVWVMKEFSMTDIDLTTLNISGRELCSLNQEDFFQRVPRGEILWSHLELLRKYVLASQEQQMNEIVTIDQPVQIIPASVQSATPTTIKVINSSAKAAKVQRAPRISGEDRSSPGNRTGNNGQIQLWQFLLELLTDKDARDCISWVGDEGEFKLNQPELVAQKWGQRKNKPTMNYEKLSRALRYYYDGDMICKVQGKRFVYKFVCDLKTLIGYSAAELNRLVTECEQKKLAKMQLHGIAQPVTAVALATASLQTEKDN
# Summary of the method: as §1
# ERG = target: T4, ERG (Homo sapiens, UniProt P11308 1-479); conditions: protein: recombinant; tags: N-terminal GST; dsDNA, one strand shown
# T4 sequence: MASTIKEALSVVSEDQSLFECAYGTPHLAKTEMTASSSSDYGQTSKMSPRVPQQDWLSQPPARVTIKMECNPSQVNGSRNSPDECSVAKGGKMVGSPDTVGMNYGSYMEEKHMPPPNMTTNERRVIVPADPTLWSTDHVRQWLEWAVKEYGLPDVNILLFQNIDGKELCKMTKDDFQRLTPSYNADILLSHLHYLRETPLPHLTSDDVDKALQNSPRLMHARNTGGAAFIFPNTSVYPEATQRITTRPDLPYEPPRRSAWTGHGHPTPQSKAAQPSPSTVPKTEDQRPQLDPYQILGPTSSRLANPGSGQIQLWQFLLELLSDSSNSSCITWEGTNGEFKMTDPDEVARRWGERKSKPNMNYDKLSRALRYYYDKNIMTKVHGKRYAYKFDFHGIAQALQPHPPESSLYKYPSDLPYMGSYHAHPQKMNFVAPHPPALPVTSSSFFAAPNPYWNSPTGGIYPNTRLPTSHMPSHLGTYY
# Summary of the method: as §1
# ELF1 = ELF1 (Homo sapiens, UniProt P32519 1-619); conditions: protein: recombinant; tags: N-terminal GST; dsDNA, one strand shown
# ELF1, sequence (P32519 whole entry): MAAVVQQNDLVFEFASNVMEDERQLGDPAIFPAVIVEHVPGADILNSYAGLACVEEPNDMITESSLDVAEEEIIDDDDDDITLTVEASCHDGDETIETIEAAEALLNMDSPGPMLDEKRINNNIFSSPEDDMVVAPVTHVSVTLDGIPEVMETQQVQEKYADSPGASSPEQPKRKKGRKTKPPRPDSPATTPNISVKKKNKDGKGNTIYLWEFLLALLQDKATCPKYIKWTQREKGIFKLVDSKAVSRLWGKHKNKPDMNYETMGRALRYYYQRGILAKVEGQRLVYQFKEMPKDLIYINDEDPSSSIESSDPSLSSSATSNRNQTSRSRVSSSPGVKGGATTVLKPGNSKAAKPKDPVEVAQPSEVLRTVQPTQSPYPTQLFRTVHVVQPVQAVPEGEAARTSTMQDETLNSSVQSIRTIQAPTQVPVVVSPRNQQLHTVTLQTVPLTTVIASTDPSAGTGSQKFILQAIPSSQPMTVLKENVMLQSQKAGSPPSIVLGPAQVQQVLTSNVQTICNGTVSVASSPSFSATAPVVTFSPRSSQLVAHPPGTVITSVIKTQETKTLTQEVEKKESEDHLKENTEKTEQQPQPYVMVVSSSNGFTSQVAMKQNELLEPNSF
# Summary of the method: as §1
# EHF = target: T5, EHF (Homo sapiens, UniProt Q9NZC4 1-300); conditions: protein: recombinant; tags: N-terminal GST; dsDNA, one strand shown
# T5 sequence: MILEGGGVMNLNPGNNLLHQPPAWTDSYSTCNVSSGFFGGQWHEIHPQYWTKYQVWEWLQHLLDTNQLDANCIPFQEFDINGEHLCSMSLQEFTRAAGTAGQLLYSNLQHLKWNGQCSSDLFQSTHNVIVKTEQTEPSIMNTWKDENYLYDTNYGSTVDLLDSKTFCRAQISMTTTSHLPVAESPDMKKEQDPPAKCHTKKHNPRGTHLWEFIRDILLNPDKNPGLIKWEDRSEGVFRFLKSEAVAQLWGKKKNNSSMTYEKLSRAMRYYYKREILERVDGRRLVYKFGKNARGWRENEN
# Summary of the method: as §1
# SPI1 = SPI1 (Homo sapiens, UniProt P17947 1-270); conditions: protein: recombinant; tags: N-terminal GST; dsDNA, one strand shown
# Summary of the method: as §1
# SPIB = SPIB (Homo sapiens, UniProt Q01892 1-262); conditions: protein: recombinant; tags: N-terminal GST; dsDNA, one strand shown
# SPIB, sequence (Q01892 whole entry): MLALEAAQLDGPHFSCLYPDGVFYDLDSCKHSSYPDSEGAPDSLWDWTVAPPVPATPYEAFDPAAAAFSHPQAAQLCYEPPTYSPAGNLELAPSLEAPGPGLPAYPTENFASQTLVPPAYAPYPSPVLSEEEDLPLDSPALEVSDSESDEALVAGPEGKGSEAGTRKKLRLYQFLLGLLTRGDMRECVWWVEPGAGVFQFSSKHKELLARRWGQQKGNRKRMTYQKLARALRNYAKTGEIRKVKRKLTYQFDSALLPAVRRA
# Summary of the method: as §1
# ELK3 = target: T6, ELK3 (Homo sapiens, UniProt P41970 1-407); conditions: protein: recombinant; tags: N-terminal GST; dsDNA, one strand shown
# T6 sequence: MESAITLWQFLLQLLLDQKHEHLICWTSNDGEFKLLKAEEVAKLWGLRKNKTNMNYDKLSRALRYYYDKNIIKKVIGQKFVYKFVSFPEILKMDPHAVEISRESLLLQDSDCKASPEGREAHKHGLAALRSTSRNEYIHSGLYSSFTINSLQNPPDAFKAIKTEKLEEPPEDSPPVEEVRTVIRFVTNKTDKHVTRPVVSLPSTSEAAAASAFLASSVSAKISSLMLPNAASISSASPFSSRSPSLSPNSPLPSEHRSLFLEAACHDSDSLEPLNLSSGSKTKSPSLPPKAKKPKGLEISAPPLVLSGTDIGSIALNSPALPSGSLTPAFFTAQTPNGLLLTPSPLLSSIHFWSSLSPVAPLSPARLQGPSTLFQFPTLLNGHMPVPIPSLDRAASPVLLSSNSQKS
# Summary of the method: as §1
# FEV = target: T7, FEV (Homo sapiens, UniProt Q99581 1-238); conditions: protein: recombinant; tags: N-terminal GST; dsDNA, one strand shown
# T7 sequence: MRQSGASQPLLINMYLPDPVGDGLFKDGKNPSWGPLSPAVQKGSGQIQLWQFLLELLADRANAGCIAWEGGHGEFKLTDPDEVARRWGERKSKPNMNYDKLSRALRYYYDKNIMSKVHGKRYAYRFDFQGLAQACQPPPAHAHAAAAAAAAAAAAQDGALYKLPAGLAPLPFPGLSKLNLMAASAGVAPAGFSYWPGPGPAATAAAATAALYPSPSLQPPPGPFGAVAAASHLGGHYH
# Summary of the method: as §1
# ETV5 = ETV5 (Homo sapiens, UniProt P41161 1-510); conditions: protein: recombinant; tags: N-terminal GST; dsDNA, one strand shown
# ETV5, sequence (P41161 whole entry): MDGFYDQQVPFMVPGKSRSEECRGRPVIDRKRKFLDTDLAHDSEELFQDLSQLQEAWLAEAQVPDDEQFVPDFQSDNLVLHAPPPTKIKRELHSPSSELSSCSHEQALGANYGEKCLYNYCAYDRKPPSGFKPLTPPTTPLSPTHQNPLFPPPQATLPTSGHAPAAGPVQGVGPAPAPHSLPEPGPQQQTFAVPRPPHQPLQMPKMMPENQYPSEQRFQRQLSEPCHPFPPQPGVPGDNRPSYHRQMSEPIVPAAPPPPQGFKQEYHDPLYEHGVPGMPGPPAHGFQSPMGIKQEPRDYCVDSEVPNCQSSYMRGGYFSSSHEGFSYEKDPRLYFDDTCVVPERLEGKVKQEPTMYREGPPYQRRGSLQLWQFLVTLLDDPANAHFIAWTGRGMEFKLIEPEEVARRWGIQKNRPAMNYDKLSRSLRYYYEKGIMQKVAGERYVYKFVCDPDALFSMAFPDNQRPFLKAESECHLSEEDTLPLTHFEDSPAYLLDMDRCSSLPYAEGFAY
# Summary of the method: as §1
# HSF1 = HSF1 (Homo sapiens, UniProt Q00613 1-529); conditions: protein: recombinant; tags: N-terminal GST; chain copies: 3; dsDNA, one strand shown
# HSF1, sequence (Q00613 whole entry): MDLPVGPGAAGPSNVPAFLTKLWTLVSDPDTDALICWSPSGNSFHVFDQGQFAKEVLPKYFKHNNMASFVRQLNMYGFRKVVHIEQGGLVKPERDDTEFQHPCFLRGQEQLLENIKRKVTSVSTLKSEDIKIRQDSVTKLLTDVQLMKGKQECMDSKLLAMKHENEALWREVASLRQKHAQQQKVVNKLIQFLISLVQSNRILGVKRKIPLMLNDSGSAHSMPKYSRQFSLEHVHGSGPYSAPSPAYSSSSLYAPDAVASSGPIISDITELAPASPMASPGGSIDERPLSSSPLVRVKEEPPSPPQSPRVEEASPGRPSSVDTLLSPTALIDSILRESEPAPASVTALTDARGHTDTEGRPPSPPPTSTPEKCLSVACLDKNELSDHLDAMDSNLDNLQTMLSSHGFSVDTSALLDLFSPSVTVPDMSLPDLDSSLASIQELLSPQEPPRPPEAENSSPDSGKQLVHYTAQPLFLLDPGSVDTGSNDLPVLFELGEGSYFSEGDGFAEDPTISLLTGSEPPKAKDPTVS
# Summary of the method: as §1
# SPIC = target: T8, SPIC (Homo sapiens, UniProt Q8N5J4 1-248); conditions: protein: recombinant; tags: N-terminal GST; dsDNA, one strand shown
# T8 sequence: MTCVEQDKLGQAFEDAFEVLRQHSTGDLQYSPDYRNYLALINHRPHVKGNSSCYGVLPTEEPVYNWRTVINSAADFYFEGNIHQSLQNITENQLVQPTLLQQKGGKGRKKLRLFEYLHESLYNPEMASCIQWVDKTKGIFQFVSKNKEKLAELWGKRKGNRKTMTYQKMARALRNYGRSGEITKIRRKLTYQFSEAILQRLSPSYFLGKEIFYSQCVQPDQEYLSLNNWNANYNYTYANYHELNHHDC
# Summary of the method: as §1
# ELF4 = ELF4 (Homo sapiens, UniProt Q99607 1-663); conditions: protein: recombinant; tags: N-terminal GST; dsDNA, one strand shown
# ELF4, sequence (Q99607 whole entry): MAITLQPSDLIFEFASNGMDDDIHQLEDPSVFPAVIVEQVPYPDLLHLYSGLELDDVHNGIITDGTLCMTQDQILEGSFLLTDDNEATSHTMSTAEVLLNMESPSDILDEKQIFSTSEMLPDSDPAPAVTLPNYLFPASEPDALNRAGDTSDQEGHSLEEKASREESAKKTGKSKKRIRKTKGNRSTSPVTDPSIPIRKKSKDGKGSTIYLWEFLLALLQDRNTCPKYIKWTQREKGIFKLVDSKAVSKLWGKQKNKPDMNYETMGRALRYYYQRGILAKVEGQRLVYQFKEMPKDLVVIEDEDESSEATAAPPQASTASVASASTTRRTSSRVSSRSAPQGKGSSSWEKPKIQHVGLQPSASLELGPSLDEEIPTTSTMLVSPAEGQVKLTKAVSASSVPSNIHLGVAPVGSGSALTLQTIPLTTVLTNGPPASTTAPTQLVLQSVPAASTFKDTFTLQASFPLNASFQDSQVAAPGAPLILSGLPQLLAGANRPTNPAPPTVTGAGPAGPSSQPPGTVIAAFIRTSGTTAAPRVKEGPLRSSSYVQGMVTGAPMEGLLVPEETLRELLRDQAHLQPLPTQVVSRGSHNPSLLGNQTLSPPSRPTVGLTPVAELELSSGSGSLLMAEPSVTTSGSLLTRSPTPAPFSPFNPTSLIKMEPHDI
# Summary of the method: as §1
# ELK4 = target: T9, ELK4 (Homo sapiens, UniProt P28324-2 1-405); conditions: protein: recombinant; tags: N-terminal GST; dsDNA, one strand shown
# T9 sequence: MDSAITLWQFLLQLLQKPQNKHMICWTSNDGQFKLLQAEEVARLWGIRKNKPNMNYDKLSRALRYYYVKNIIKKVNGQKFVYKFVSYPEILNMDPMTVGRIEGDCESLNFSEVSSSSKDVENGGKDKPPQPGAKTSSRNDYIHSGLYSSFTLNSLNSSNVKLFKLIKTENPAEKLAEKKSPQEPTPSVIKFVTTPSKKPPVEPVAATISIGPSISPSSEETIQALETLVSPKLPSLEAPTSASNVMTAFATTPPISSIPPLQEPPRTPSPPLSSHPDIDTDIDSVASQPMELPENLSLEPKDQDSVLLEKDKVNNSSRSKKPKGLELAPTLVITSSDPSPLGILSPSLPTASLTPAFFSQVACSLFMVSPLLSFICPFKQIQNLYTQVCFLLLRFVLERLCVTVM
# Summary of the method: as §1
# ETV2 = target: T10, ETV2 (Homo sapiens, UniProt O00321 1-342); conditions: protein: recombinant; tags: N-terminal GST; dsDNA, one strand shown
# T10 sequence: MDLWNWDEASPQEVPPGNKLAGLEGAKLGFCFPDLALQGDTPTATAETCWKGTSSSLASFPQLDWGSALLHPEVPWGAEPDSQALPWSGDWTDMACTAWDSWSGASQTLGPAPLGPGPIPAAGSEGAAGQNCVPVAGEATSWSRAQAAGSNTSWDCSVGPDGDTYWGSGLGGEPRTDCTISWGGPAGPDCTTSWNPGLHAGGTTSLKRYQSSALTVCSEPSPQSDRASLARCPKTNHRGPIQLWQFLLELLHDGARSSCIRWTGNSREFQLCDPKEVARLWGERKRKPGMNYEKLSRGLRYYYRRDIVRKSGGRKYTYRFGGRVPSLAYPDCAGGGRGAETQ
# Summary of the method: as §1
# ELF3 = target: T11, ELF3 (Homo sapiens, UniProt P78545 1-371); conditions: protein: recombinant; tags: N-terminal GST; dsDNA, one strand shown
# T11 sequence: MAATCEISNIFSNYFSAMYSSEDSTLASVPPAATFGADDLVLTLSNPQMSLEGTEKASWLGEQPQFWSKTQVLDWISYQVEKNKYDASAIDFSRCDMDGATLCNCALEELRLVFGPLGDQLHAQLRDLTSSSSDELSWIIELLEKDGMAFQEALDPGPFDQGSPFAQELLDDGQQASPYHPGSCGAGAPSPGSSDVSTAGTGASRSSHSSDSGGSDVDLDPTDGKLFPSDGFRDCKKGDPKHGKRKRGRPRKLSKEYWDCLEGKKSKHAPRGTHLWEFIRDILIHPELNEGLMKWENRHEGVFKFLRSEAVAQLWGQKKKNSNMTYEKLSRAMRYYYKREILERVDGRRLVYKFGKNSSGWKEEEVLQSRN
# Summary of the method: as §1
# CRX = CRX (Homo sapiens, UniProt O43186 1-299); conditions: protein: recombinant; tags: N-terminal GST; dsDNA, one strand shown
# CRX, sequence (O43186 whole entry): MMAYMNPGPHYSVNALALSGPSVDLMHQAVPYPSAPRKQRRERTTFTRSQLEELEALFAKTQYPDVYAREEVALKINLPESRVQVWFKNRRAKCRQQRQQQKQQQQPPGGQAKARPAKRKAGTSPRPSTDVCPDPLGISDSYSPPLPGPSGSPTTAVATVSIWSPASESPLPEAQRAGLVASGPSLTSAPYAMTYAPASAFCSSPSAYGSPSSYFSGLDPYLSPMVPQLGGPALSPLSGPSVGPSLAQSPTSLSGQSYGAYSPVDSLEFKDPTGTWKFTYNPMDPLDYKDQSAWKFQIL
# Summary of the method: as §1
# ETV1 = ETV1 (Homo sapiens, UniProt P50549 1-477); conditions: protein: recombinant; tags: N-terminal GST; dsDNA, one strand shown
# ETV1, sequence (P50549 whole entry): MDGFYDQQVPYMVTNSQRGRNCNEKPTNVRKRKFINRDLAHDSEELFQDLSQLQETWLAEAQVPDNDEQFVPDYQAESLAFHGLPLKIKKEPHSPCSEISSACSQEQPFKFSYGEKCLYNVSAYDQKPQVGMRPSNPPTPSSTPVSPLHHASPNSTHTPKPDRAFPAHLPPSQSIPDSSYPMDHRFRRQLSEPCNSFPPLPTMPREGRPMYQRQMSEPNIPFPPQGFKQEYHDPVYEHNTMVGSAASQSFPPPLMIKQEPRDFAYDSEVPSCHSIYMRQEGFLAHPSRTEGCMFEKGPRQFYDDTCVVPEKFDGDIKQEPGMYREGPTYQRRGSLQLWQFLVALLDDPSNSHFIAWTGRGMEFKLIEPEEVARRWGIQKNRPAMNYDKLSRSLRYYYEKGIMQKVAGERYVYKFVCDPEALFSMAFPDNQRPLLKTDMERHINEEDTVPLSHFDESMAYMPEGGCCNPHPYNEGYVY
# Summary of the method: as §1
sequence,measurement,setting,value
ATATTG,binding signal,FLI1,"1.25 fold enrichment (6-mer frequency, TF over GST control)"
same,binding signal,ELK1,"1.31 fold enrichment (6-mer frequency, TF over GST control)"
same,binding signal,GABPA,"1.32 fold enrichment (6-mer frequency, TF over GST control)"
same,binding signal,ERG,"1.25 fold enrichment (6-mer frequency, TF over GST control)"
same,binding signal,ELF1,"1.31 fold enrichment (6-mer frequency, TF over GST control)"
same,binding signal,EHF,"1.3 fold enrichment (6-mer frequency, TF over GST control)"
same,binding signal,SPI1,"1.28 fold enrichment (6-mer frequency, TF over GST control)"
same,binding signal,SPIB,"1.28 fold enrichment (6-mer frequency, TF over GST control)"
same,binding signal,ELK3,"1.29 fold enrichment (6-mer frequency, TF over GST control)"
same,binding signal,FEV,"1.33 fold enrichment (6-mer frequency, TF over GST control)"
same,binding signal,ETV5,"1.37 fold enrichment (6-mer frequency, TF over GST control)"
same,binding signal,HSF1,"1.19 fold enrichment (6-mer frequency, TF over GST control)"
same,binding signal,SPIC,"1.41 fold enrichment (6-mer frequency, TF over GST control)"
same,binding signal,ELF4,"1.37 fold enrichment (6-mer frequency, TF over GST control)"
same,binding signal,ELK4,"1.24 fold enrichment (6-mer frequency, TF over GST control)"
same,binding signal,ETV2,"1.48 fold enrichment (6-mer frequency, TF over GST control)"
same,binding signal,ELF3,"1.25 fold enrichment (6-mer frequency, TF over GST control)"
same,binding signal,CRX,"1.28 fold enrichment (6-mer frequency, TF over GST control)"
same,binding signal,ETV1,"1.32 fold enrichment (6-mer frequency, TF over GST control)"
